Measured values as given in PubChem BioAssay AID1159580 (chemical genetic matrix, 2015).
The whole screen tested about 5,500 compounds, of which about 2,000 (36%) were called active. Roughly 18% stayed inconclusive and do not appear here. No stated cut-off is given here; in the data, active means normalized growth mostly below about 0.91 (no sharp cut-off); inconclusive means no clear call, values can overlap the other calls; inactive means mostly above about 0.92. The list shows a part of the results.

Assay: chemical genetic growth profiling, strain panel (AID 1159580);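 further: tested at 20 µM; growth read once vehicle control cultures reached saturation at 30 °C; 1 = growth at the plate median or of vehicle wells; lower values mean less growth of the strain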
Details: growth OD

Measured: normalized growth

CCn1cc(C(=O)O)c(=O)c2cnc(N3CCNCC3)nc21
inactive: S. cerevisiae deletion strains, locus YKL009W, strain mrt4, hits give low values 1.03 | S. cerevisiae deletion strains, locus YKL068W, hits give low values 0.994 | S. cerevisiae deletion strains, locus YKL085W, strain MDH1 (second series), hits give low values 0.984 | S. cerevisiae deletion strains, locus YKL085W, strain MDH1, hits give low values 0.984 | S. cerevisiae deletion strains, locus YKL160W, strain elf1, hits give low values 1.03 | S. cerevisiae deletion strains, locus YKL190W, strain CNB1, hits give low values 1 | S. cerevisiae deletion strains, locus YKR001C, strain vps1, hits give low values 1.02 | S. cerevisiae deletion strains, locus YKR026C, strain gcn3, hits give low values 1.01 | S. cerevisiae deletion strains, locus YKR091W, strain srl3, hits give low values 1 | S. cerevisiae deletion strains, locus YLL001W, strain dnm1, hits give low values 1.01 | S. cerevisiae deletion strains, locus YLL026W, hits give low values 1.02 | S. cerevisiae deletion strains, locus YLL041C, strain sdh2, hits give low values 1.01 | S. cerevisiae deletion strains, locus YLR027C, strain aat2, hits give low values 1.01 | S. cerevisiae deletion strains, locus YLR039C, strain RIC1, hits give low values 0.942 | S. cerevisiae deletion strains, locus YLR058C, strain SHM2, hits give low values 0.988 | S. cerevisiae deletion strains, locus YLR102C, strain apc9, hits give low values 0.993 | S. cerevisiae deletion strains, locus YLR113W, strain HOG1, hits give low values 1.02 | S. cerevisiae deletion strains, locus YLR221C, strain rsa3, hits give low values 1 | S. cerevisiae deletion strains, locus YLR258W, strain gsy2, hits give low values 1.04 | S. cerevisiae deletion strains, locus YLR262C, strain YPT6 (second series), hits give low values 0.992 | S. cerevisiae deletion strains, locus YLR262C, strain YPT6, hits give low values 0.975 | S. cerevisiae deletion strains, locus YLR268W, strain sec22, hits give low values 0.991 | S. cerevisiae deletion strains, locus YLR320W, strain mms22, hits give low values 0.968 | S. cerevisiae deletion strains, locus YLR330W, strain CHS5, hits give low values 0.981 | S. cerevisiae deletion strains, locus YLR342W, strain FKS1 (second series), hits give low values 0.96 | S. cerevisiae deletion strains, locus YLR342W, strain FKS1, hits give low values 1.02 | S. cerevisiae deletion strains, locus YLR357W, strain rsc2, hits give low values 1.01 | S. cerevisiae deletion strains, locus YLR370C, strain arc18, hits give low values 1.02 | S. cerevisiae deletion strains, locus YLR371W, strain rom2, hits give low values 0.981 | S. cerevisiae deletion strains, locus YLR384C, strain iki3, hits give low values 0.999 | S. cerevisiae deletion strains, locus YLR418C, strain cdc73, hits give low values 0.951 | S. cerevisiae deletion strains, locus YML016C, strain PPZ1, hits give low values 0.977 | S. cerevisiae deletion strains, locus YML032C, strain rad52, hits give low values 1 | S. cerevisiae deletion strains, locus YML120C, strain ndi1, hits give low values 1.03 | S. cerevisiae deletion strains, locus YML124C, strain tub3, hits give low values 0.985 | S. cerevisiae deletion strains, locus YMR058W, strain fet3, hits give low values 1.01 | S. cerevisiae deletion strains, locus YMR078C, strain ctf18, hits give low values 0.98 | S. cerevisiae deletion strains, locus YMR125W, strain sto1, hits give low values 1.02 | S. cerevisiae deletion strains, locus YMR129W, hits give low values 1.01 | S. cerevisiae deletion strains, locus YMR205C, strain PFK2, hits give low values 1 | S. cerevisiae deletion strains, locus YMR223W, strain ubp8, hits give low values 0.983 | S. cerevisiae deletion strains, locus YMR231W, strain pep5, hits give low values 1.01 | S. cerevisiae deletion strains, locus YMR263W, strain SAP30, hits give low values 1.01 | S. cerevisiae deletion strains, locus YMR307W, strain GAS1, hits give low values 1.01 | S. cerevisiae deletion strains, locus YNL067W, strain RPL9B, hits give low values 1.03 | S. cerevisiae deletion strains, locus YNL071W, strain lat1, hits give low values 1.01 | S. cerevisiae deletion strains, locus YNL128W, strain TEP1, hits give low values 0.977 | S. cerevisiae deletion strains, locus YNL153C, strain GIM3, hits give low values 1.06 | S. cerevisiae deletion strains, locus YNL183C, strain NPR1, hits give low values 0.997 | S. cerevisiae deletion strains, locus YNL209W, strain ssb2, hits give low values 1 | S. cerevisiae deletion strains, locus YNL233W, strain BNI4, hits give low values 1.02 | S. cerevisiae deletion strains, locus YNL248C, strain rpa49, hits give low values 1.04 | S. cerevisiae deletion strains, locus YNL250W, strain rad50, hits give low values 0.964 | S. cerevisiae deletion strains, locus YNL271C, strain bni1, hits give low values 0.979 | S. cerevisiae deletion strains, locus YNL298W, strain CLA4, hits give low values 0.978 | S. cerevisiae deletion strains, locus YNL307C, strain MCK1, hits give low values 0.991 | S. cerevisiae deletion strains, locus YNL322C, strain KRE1 (second series), hits give low values 1.04 | S. cerevisiae deletion strains, locus YNL322C, strain KRE1, hits give low values 0.997 | S. cerevisiae deletion strains, locus YNR049C, strain mso1, hits give low values 1.01 | S. cerevisiae deletion strains, locus YNR052C, strain pop2, hits give low values 0.979 | S. cerevisiae deletion strains, locus YOL006C, strain TOP1, hits give low values 1.07 | S. cerevisiae deletion strains, locus YOL012C, strain htz1 0.676 | S. cerevisiae deletion strains, locus YOL147C, strain pex11, hits give low values 0.991 | S. cerevisiae deletion strains, locus YOR001W, strain rrp6, hits give low values 1 | S. cerevisiae deletion strains, locus YOR061W, strain CKA2, hits give low values 0.988 | S. cerevisiae deletion strains, locus YOR069W, strain VPS5, hits give low values 0.984 | S. cerevisiae deletion strains, locus YOR070C, strain gyp1, hits give low values 1.02 | S. cerevisiae deletion strains, locus YOR080W, strain dia2, hits give low values 1.02 | S. cerevisiae deletion strains, locus YOR083W, strain WHI5, hits give low values 0.993 | S. cerevisiae deletion strains, locus YOR106W, strain vam3, hits give low values 1.04 | S. cerevisiae deletion strains, locus YOR136W, strain idh2, hits give low values 0.995 | S. cerevisiae deletion strains, locus YOR144C, strain elg1, hits give low values 0.988 | S. cerevisiae deletion strains, locus YOR184W, strain ser1, hits give low values 1 | S. cerevisiae deletion strains, locus YOR231W, strain MKK1, hits give low values 1.03 | S. cerevisiae deletion strains, locus YOR265W, strain rbl2, hits give low values 1.02 | S. cerevisiae deletion strains, locus YOR270C, strain vph1, hits give low values 1.16 | S. cerevisiae deletion strains, locus YOR290C, strain snf2, hits give low values 1.04 | S. cerevisiae deletion strains, locus YOR316C, strain cot1, hits give low values 0.99 | S. cerevisiae deletion strains, locus YPL051W, strain arl3, hits give low values 1.02 | S. cerevisiae deletion strains, locus YPL078C, strain atp4, hits give low values 1.04 | S. cerevisiae deletion strains, locus YPL106C, strain sse1, hits give low values 1.01 | S. cerevisiae deletion strains, locus YPL240C, strain hsp82, hits give low values 1 | S. cerevisiae deletion strains, locus YPL256C, strain CLN2, hits give low values 1.08 | S. cerevisiae deletion strains, locus YPR119W, strain clb2, hits give low values 0.993 | S. cerevisiae deletion strains, locus YPR141C, strain kar3, hits give low values 0.981 | S. cerevisiae deletion strains, locus YPR163C, strain tif3, hits give low values 0.984 | S. cerevisiae deletion strains, locus YPR167C, strain met16, hits give low values 0.979 | S. cerevisiae deletion strains, strain wtn01, hits give low values 0.982 | S. cerevisiae strains, strain wild type, hits give low values 0.998
